Screening results: PubChem, several laboratories
In the library only some 32% were active in any assay of this set; here they are far more common.
PostGolgi ctrl: growth inhibition of yeast control strain, primary screen, counter-screen for post-Golgi transport modulator project; efflux-deficient yeast background strain, growth absorbance A615, 16 h; inhibition, % at 10 µM; hit rate 5% among 98,000; AID 738, 2007
CYP2C19 act: human CYP2C19 activators, primary screen, biochemical, luminescence. 96,000 tested, under 10 active. recombinant CYP2C19, luciferin-H EGE luminescence; stronger effect = higher value; 0 = fully inhibited enzyme, 1 = untreated enzyme. activation factor at 5 µM. Cytochrome P450 2C19 (Homo sapiens), P33261;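 active = activation factor of at least 2 at 5 µM in the primary screen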
CYP2C9 activ: human CYP2C9 activators, primary screen, biochemical, luminescence; recombinant CYP2C9, luciferin-H conversion; stronger effect = higher value; factor 1 = untreated enzyme, 0 = blocked; activation factor at 5 µM; hit rate 1.4% among 96,000; AID 1024, 2008; Cytochrome P450 2C9 (Homo sapiens), P11712;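 active = activation factor of 2 or more for CYP2C9 at a 5 µM dose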
Target sequence (P11712 whole entry, looked up): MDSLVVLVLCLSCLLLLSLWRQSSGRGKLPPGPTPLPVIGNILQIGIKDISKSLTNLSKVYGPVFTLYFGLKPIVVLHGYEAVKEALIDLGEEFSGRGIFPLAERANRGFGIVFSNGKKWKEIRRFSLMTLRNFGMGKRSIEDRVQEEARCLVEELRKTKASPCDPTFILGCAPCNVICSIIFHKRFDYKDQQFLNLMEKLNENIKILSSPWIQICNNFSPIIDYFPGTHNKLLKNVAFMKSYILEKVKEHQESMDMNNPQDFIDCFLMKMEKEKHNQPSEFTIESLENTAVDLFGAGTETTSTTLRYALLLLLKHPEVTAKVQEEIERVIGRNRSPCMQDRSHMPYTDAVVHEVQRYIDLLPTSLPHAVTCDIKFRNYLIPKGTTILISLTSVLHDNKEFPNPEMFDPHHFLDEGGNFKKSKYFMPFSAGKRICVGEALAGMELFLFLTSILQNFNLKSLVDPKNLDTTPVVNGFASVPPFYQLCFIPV
PostGolgi yeast: phenotypic screen on post-Golgi transport, primary screen | post-Golgi transport phenotypic cell assay | inhibition, % at 10 µM | hit rate 0.9% among 98,000 | AID 739, 2007;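 note: yeast cells grown in 1536-well plates; yeast grown about 18 h at 30C before absorbance read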
CYP2C9 inhib: blockers of cytochrome P450 2C9 activity – biochemical, luminescence, ADME assay, primary screen | inhibition, % at 5 µM | AID 777, 2007 | CYP2C9 Supersomes, luciferin-H conversion | P11712 | hit rate 20% among 96,000;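 active = blocking of liver enzyme CYP2C9 beyond about 50% at 5 µM, limit read from the data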
CYP2C19 inh: blockers of cytochrome P450 2C19 activity – biochemical, luminescence, ADME assay, primary screen. CYP2C19 Supersomes, luciferin-H EGE luminescence, 30 min. inhibition, % at 5 µM. P33261. AID 778, 2007. hit rate 21% among 96,000;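 active = CYP2C19 inhibition above a set limit at 5 µM in the primary screen, cut at about 50% in these data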
Numbers stand for hits. Cut-off read from the data, not from the text of the source, unless noted: active = inhibition above about 30%; inactive = the rest.

Results for Cc1c(NC(=O)CCC2CCCCC2)c(=O)n(-c2ccccc2)n1C ?
PostGolgi ctrl: inactive; CYP2C19 act: inactive; CYP2C9 activ: inactive; PostGolgi yeast: inactive; CYP2C9 inhib: inactive; CYP2C19 inh: inactive

What do the screens show for `C=CCOC(=O)c1sc(NC(=O)c2ccco2)nc1C`?
PostGolgi ctrl: inactive; CYP2C19 act: inactive; CYP2C9 activ: inactive; PostGolgi yeast: inactive; CYP2C9 inhib: 81.8; CYP2C19 inh: inactive

How did COc1ccc(Cl)cc1NC(=O)CN1C(=O)CSC1=O do in these assays?
PostGolgi ctrl: inactive; CYP2C19 act: inactive; CYP2C9 activ: inactive; PostGolgi yeast: inactive; CYP2C9 inhib: inactive; CYP2C19 inh: inactive

Results for COc1ccc2nc(NC(=O)C3CCN(S(=O)(=O)c4cccnc4)CC3)sc2c1 ?
PostGolgi ctrl: inactive; CYP2C19 act: inactive; CYP2C9 activ: inactive; PostGolgi yeast: inactive; CYP2C9 inhib: inactive; CYP2C19 inh: inactive

Results for Cc1ccc(-c2nc3ccccc3[nH]2)s1 ?
PostGolgi ctrl: inactive; CYP2C19 act: inactive; CYP2C9 activ: inactive; PostGolgi yeast: inactive; CYP2C9 inhib: inactive; CYP2C19 inh: inactive

How did Cn1c(N)c(C(=O)COC(=O)C2CCC(C(C)(C)C)CC2)c(=O)n(C)c1=O (stereo unspecified) do in these assays?
PostGolgi ctrl: inactive; CYP2C19 act: inactive; CYP2C9 activ: inactive; PostGolgi yeast: inactive; CYP2C9 inhib: inactive; CYP2C19 inh: inactive

What do the screens show for `O=C(CSc1ncccc1-c1nc2ccccc2[nH]1)NCc1ccco1`?
PostGolgi ctrl: inactive; CYP2C19 act: inactive; CYP2C9 activ: inactive; PostGolgi yeast: 33.9; CYP2C9 inhib: 55.4; CYP2C19 inh: inactive

How did Cn1c(SCC(=O)OCc2ccccc2)nnc1-c1ccco1 do in these assays?
PostGolgi ctrl: inactive; CYP2C19 act: inactive; CYP2C9 activ: inactive; PostGolgi yeast: inactive; CYP2C9 inhib: inactive; CYP2C19 inh: inactive

What do the screens show for `CC1CC(N(C(=O)c2ccccc2Cl)c2ccccc2)c2ccccc2N1` (stereo unspecified)?
PostGolgi ctrl: 39; CYP2C19 act: inactive; CYP2C9 activ: inactive; PostGolgi yeast: inactive; CYP2C9 inhib: inactive; CYP2C19 inh: inactive

Results for COc1ccc(OC)c(-n2c(SCC(=O)NCc3ccco3)nnc2-c2c[nH]c3ccccc23)c1 ?
PostGolgi ctrl: inactive; CYP2C19 act: inactive; CYP2C9 activ: inactive; PostGolgi yeast: inactive; CYP2C9 inhib: 65.7; CYP2C19 inh: inactive

What do the screens show for `O=C(NCc1cccs1)c1csc2ccccc12`?
PostGolgi ctrl: inactive; CYP2C19 act: inactive; CYP2C9 activ: inactive; PostGolgi yeast: inactive; CYP2C9 inhib: inactive; CYP2C19 inh: 85

What do the screens show for `COc1ccccc1NC(=O)CSc1nnc(-c2ccco2)n1Cc1ccco1`?
PostGolgi ctrl: inactive; CYP2C19 act: inactive; CYP2C9 activ: inactive; PostGolgi yeast: inactive; CYP2C9 inhib: 77; CYP2C19 inh: 83

How did CCOc1ccc2nc(NC(=O)CSc3nc4ccccc4c(=O)n3Cc3ccco3)sc2c1 do in these assays?
PostGolgi ctrl: inactive; CYP2C19 act: inactive; CYP2C9 activ: inactive; PostGolgi yeast: inactive; CYP2C9 inhib: inactive; CYP2C19 inh: inactive

What do the screens show for `O=C(N/N=C\c1cn(-c2ccccc2)nc1-c1ccccc1)c1ccc(Br)o1`?
PostGolgi ctrl: inactive; CYP2C19 act: inactive; CYP2C9 activ: inactive; PostGolgi yeast: inactive; CYP2C9 inhib: 57; CYP2C19 inh: inactive

How did Cc1ccc2nc(SCc3nc4c(cnn4-c4ccccc4)c(=O)[nH]3)[nH]c2c1 do in these assays?
PostGolgi ctrl: inactive; CYP2C19 act: inactive; CYP2C9 activ: inactive; PostGolgi yeast: inactive; CYP2C9 inhib: inactive; CYP2C19 inh: inactive

Results for Cc1ccc(CNC(=O)CCS(=O)(=O)c2cccc3nsnc23)cc1 ?
PostGolgi ctrl: inactive; CYP2C19 act: inactive; CYP2C9 activ: inactive; PostGolgi yeast: inactive; CYP2C9 inhib: inactive; CYP2C19 inh: inactive

How did CCCCCCC(C)n1cc(C(C)=O)c(=O)[nH]c1=O (stereo unspecified) do in these assays?
PostGolgi ctrl: inactive; CYP2C19 act: inactive; CYP2C9 activ: inactive; PostGolgi yeast: inactive; CYP2C9 inhib: inactive; CYP2C19 inh: inactive

Results for Cc1ccc(CNC(=O)CC2C(=O)Nc3c2c(=O)n(C)c(=O)n3Cc2ccccc2)cc1 (stereo unspecified) ?
PostGolgi ctrl: inactive; CYP2C19 act: inactive; CYP2C9 activ: inactive; PostGolgi yeast: inactive; CYP2C9 inhib: inactive; CYP2C19 inh: inactive

What do the screens show for `CC12CCC(C(=O)N3CCN(c4ccccc4)CC3)(CC1=O)C2(C)C` (stereo unspecified)?
PostGolgi ctrl: inactive; CYP2C19 act: inactive; CYP2C9 activ: inactive; PostGolgi yeast: inactive; CYP2C9 inhib: inactive; CYP2C19 inh: 54

How did CCn1c(SCC(=O)N2CCCc3ccccc32)nnc1-c1ccco1 do in these assays?
PostGolgi ctrl: inactive; CYP2C19 act: inactive; CYP2C9 activ: inactive; PostGolgi yeast: 49.0; CYP2C9 inhib: inactive; CYP2C19 inh: 71.1

Results for CCOC(=O)c1[nH]c(C)c(C(=O)Nc2cc(Cl)ccc2C)c1C ?
PostGolgi ctrl: inactive; CYP2C19 act: inactive; CYP2C9 activ: 2; PostGolgi yeast: inactive; CYP2C9 inhib: inactive; CYP2C19 inh: inactive

Results for Cc1ccc(CN(C(=O)Cn2nnc3ccccc32)C(C(=O)NCc2ccco2)c2cccs2)cc1 (stereo unspecified) ?
PostGolgi ctrl: inactive; CYP2C19 act: inactive; CYP2C9 activ: inactive; PostGolgi yeast: inactive; CYP2C9 inhib: inactive; CYP2C19 inh: 73

How did CCN(Cc1ccccc1)S(=O)(=O)c1ccc(S(=O)(=O)N(Cc2cccc(OC)c2)CC2CCCO2)cc1 (stereo unspecified) do in these assays?
PostGolgi ctrl: inactive; CYP2C19 act: inactive; CYP2C9 activ: inactive; PostGolgi yeast: inactive; CYP2C9 inhib: 54.7; CYP2C19 inh: inactive

How did Cn1cc(C(=O)C(F)(F)F)c2ccccc21 do in these assays?
PostGolgi ctrl: inactive; CYP2C19 act: inactive; CYP2C9 activ: inactive; PostGolgi yeast: inactive; CYP2C9 inhib: inactive; CYP2C19 inh: inactive

Results for COc1ccc(NC(=O)CN2CCN(S(=O)(=O)c3ccc(Cl)cc3)CC2)cc1 ?
PostGolgi ctrl: inactive; CYP2C19 act: inactive; CYP2C9 activ: inactive; PostGolgi yeast: inactive; CYP2C9 inhib: inactive; CYP2C19 inh: 81

What do the screens show for `CCOC(=O)CNC(=O)CSc1nnc(-c2ccco2)n1Cc1ccco1`?
PostGolgi ctrl: inactive; CYP2C19 act: inactive; CYP2C9 activ: inactive; PostGolgi yeast: inactive; CYP2C9 inhib: inactive; CYP2C19 inh: inactive

Results for O=Nc1c(O)n(Cc2ccc(Cl)cc2Cl)c2ccccc12 ?
PostGolgi ctrl: 65.4; CYP2C19 act: inactive; CYP2C9 activ: inactive; PostGolgi yeast: 33.8; CYP2C9 inhib: 60.1; CYP2C19 inh: inactive

How did CC(C(=O)OCn1nnc2ccccc2c1=O)N1C(=O)c2ccccc2C1=O (stereo unspecified) do in these assays?
PostGolgi ctrl: inactive; CYP2C19 act: inactive; CYP2C9 activ: inactive; PostGolgi yeast: inactive; CYP2C9 inhib: inactive; CYP2C19 inh: inactive

Results for CCOc1cc(N2CCOCC2)c(OCC)cc1NC(=O)COC(=O)c1cc(C)oc1C ?
PostGolgi ctrl: inactive; CYP2C19 act: inactive; CYP2C9 activ: inactive; PostGolgi yeast: inactive; CYP2C9 inhib: inactive; CYP2C19 inh: inactive
